Assay results from PubChem BioAssay (EPA / NIEHS).
Inconclusive results are not listed. Activity calls are given as the source filed them. The calls were made as follows, unless noted: active = hit-call score of the fitted dose curve at least 0.9, where 1 is the maximum; inactive = score below 0.9.

Key:
[1] = biological target: Cellular tumor antigen p53 (Homo sapiens) (UniProt P04637); test: TOX21_p53_BLA_p2_ratio: Tox21 HCT-116 p53 Agonism Beta-lactamase Assay, Ratio, Phase 2 (AID 2283592; active = hit-call score of the fitted dose curve at least 0.9, where 1 is the maximum)
Chain of Cellular tumor antigen p53 (Homo sapiens) (P04637 whole entry, looked up): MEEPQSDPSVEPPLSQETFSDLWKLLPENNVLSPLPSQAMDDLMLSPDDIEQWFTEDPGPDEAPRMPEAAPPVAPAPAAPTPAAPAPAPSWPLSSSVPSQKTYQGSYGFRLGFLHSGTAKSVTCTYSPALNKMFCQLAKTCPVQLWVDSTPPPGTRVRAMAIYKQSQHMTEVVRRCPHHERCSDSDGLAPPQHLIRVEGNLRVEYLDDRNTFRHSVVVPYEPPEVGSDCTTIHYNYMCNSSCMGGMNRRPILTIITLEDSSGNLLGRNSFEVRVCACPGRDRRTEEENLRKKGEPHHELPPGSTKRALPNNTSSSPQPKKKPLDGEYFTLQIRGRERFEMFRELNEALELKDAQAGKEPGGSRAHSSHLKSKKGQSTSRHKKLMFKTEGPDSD
Summary of the method: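 HCT116 cells carrying a p53-responsive beta-lactamase reporter were plated, incubated 5 h at 37C, then dosed with compounds in DMSO (217-fold dilution) for 16 h. CCF4-AM substrate was added for 2 h at room temperature; the 460/530 nm emission ratio gave gain-of-signal activity relative to DMSO.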

[2] = TOX21_p53_BLA_p3_viability: Viability Assessment in the Tox21 HCT-116 p53 Agonism Beta-lactamase Assay, Phase 3 (AID 2283593; active = hit-call score of the fitted dose curve at least 0.9, where 1 is the maximum;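 also: cells exposed to compound for 16 h before reading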)
Summary of the method: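 HCT-116 cells (4000/well) rested 5 h at 37C, then got DMSO compounds by pin tool (217-fold dilution) for 16 h at 37C, 5% CO2. After the bla read, CellTiter-Glo was added and luminescence read at 30 min, room temperature.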

[3] = biological target: Cellular tumor antigen p53 (Homo sapiens) (UniProt P04637); test: TOX21_p53_BLA_p3_ratio: Tox21 HCT-116 p53 Agonism Beta-lactamase Assay, Ratio, Phase 3 (AID 2283596; active = hit-call score of the fitted dose curve at least 0.9, where 1 is the maximum)
Summary of the method: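 HCT116 p53-bla cells (4000/well) given compound in DMSO (217-fold dilution) after 5 h, incubated 16 h at 37C. CCF4-AM substrate 2 h at room temperature; 460/530 nm emission ratio, gain fitted against DMSO.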

[4] = TOX21_p53_BLA_p4_viability: Viability Assessment in the Tox21 HCT-116 p53 Agonism Beta-lactamase Assay, Phase 4 (AID 2283597; active = hit-call score of the fitted dose curve at least 0.9, where 1 is the maximum;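 also: hits lower the luminescence signal meaning cytotoxicity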)
Summary of the method: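 HCT116 p53-bla cells (4000/well) rested 5 h at 37C, then received compounds in DMSO (217-fold dilution) for 16 h at 37C, 5% CO2. CellTiter-Glo was added after the CCF4-AM read, and luminescence was read after 30 min at room temperature.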

[5] = biological target: Cellular tumor antigen p53 (Homo sapiens) (UniProt P04637); test: TOX21_p53_BLA_p5_ratio: Tox21 HCT-116 p53 Agonism Beta-lactamase Assay, Ratio, Phase 5 (AID 2283599; active = hit-call score of the fitted dose curve at least 0.9, where 1 is the maximum)
Summary of the method: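 HCT-116 cells carrying a p53-inducible beta-lactamase reporter were seeded at 4000 cells/well and dosed after 5 h with compound in DMSO (217-fold dilution). After 16 h at 37C, CCF4-AM substrate was added for 2 h, and the 460/530 nm emission ratio was scored as gain-of-signal versus DMSO.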

[6] = biological target: Cellular tumor antigen p53 (Homo sapiens) (UniProt P04637); test: TOX21_p53_BLA_p4_ratio: Tox21 HCT-116 p53 Agonism Beta-lactamase Assay, Ratio, Phase 4 (AID 2283601; active = hit-call score of the fitted dose curve at least 0.9, where 1 is the maximum)
Summary of the method: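 HCT116 cells carrying an inducible beta-lactamase reporter were plated at 4000 cells/well, rested 5 h, then exposed to compounds in DMSO (217-fold dilution) for 16 h at 37C. CCF4-AM substrate was loaded 2 h at room temperature; 460/530 nm emission ratio scored gain-of-signal versus DMSO.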

[7] = CCTE_Shafer_MEA_dev_firing_rate_mean: CCTE's Neural Network Formation Assay for Mean Firing Rate, Shafer Lab (AID 2284031)
Summary of the method: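 Primary rat cortical neurons on 48-well MEA plates, exposed from plating day 0 with dosing renewed on DIV 5 and 9. Mean well firing rate over active electrodes, recorded days 5, 7, 9, 12, summarised as trapezoidal AUC.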

[8] = CCTE_Shafer_MEA_dev_per_burst_spike_percent: CCTE's Neural Network Formation Assay for Percent of Spikes in a Burst, Shafer Lab (AID 2284032)
Summary of the method: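 Rat primary cortical neurons on 16-electrode MEA wells, dosed from plating day 0 for 12 days with renewal on DIV 5 and 9; spikes-in-bursts percentage averaged over bursting electrodes, collapsed as AUC across days 5, 7, 9, 12; loss direction versus DMSO.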

[9] = CCTE_Shafer_MEA_dev_active_electrodes_number: CCTE's Neural Network Formation Assay for Number of Active Electrodes, Shafer Lab (AID 2284040; active = hit-call score of the fitted dose curve at least 0.9, where 1 is the maximum;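 also: potency for loss of active electrodes versus DMSO so lower counts are hits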)
Summary of the method: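 Primary rat cortical neurons on 16-electrode MEA wells, exposed from day 0 through day 12 with compound renewed at DIV 5 and 9 feeds. Active electrodes (mean firing ≥5 spikes/min) counted at DIV 5, 7, 9, 12; trapezoidal AUC across days, loss-of-signal versus DMSO.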

[10] = CCTE_Shafer_MEA_dev_burst_rate: CCTE's Neural Network Formation Assay for Burst Rate, Shafer Lab (AID 2284042)
Summary of the method: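 Developmental network assay measuring how 12-day exposure of rat cortical neuron cultures alters bursting on extracellular MEA recordings. Values are AUC of well-mean burst rate across four recording days, relative to DMSO vehicle.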

[11] = CCTE_Shafer_MEA_dev_bursting_electrodes_number: CCTE's Neural Network Formation Assay for Number of Bursting Electrodes, Shafer Lab (AID 2284043; active = hit-call score of the fitted dose curve at least 0.9, where 1 is the maximum;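 also: potency is for loss of bursting electrodes relative to DMSO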)
Summary of the method: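 Primary rat cortical neurons were cultured on PEI-coated 48-well MEA plates (16 electrodes/well) and exposed from plating through day 12, with compound renewed at feeds on DIV 5 and 9. Electrodes bursting ≥1 per 2 min were counted on DIV 5, 7, 9, 12; trapezoidal AUC taken.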

[12] = CCTE_Shafer_MEA_dev_per_burst_interspike_interval: CCTE's Neural Network Formation Assay for Burst Interspike Interval, Shafer Lab (AID 2284044);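 also: mean spike spacing inside bursts as AUC over recordings on days 5 7 9 12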
Summary of the method: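 Rat cortical primary cultures, 16 electrodes/well; compound from plating, renewed with full media change DIV 5 and 9. Spikes via adaptive detector; per-burst ISI well-mean over active bursting electrodes; AUC of DIV 5/7/9/12 recordings; loss-direction fit vs DMSO.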

[13] = CCTE_Shafer_MEA_dev_burst_duration_mean: CCTE's Neural Network Formation Assay for Mean Burst Duration, Shafer Lab (AID 2284045)
Summary of the method: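 Primary rat cortical neurons on PEI-coated 16-electrode MEA wells, exposed from plating through day 12 with compound renewed at DIV 5 and 9; spontaneous activity recorded days 5, 7, 9, 12. Well-mean burst duration collapsed as trapezoidal AUC, fitted for loss versus DMSO.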

[14] = CCTE_Shafer_MEA_dev_interburst_interval_mean: CCTE's Neural Network Formation Assay for Mean Interburst Interval, Shafer Lab (AID 2284046);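 also: well-mean interburst interval of bursting electrodes as AUC over four recording days; curve fitted for decrease in interburst interval relative to DMSO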
Summary of the method: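 Network formation assay in primary rat cortical cultures, exposed from DIV 0 to 12. Mean interburst interval per well, integrated as AUC over four recordings.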

[15] = CCTE_Shafer_MEA_dev_inter_network_spike_interval_mean: CCTE's Neural Network Formation Assay for Mean Inter-network Spike Interval, Shafer Lab (AID 2284047)
Summary of the method: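 Compound was given at plating to primary rat cortical neurons and renewed with full medium changes on DIV 5 and 9. Extracellular activity was recorded on days 5, 7, 9, 12; AUC values were fitted for loss relative to DMSO control.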

[16] = CCTE_Shafer_MEA_dev_network_spike_number: CCTE's Neural Network Formation Assay for Number of Network Spikes, Shafer Lab (AID 2284048);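 also: synchronized bursts across electrodes counted on days 5 7 9 12 and integrated as AUC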
Summary of the method: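 Primary rat cortical neurons were seeded at 1.5 x 10^5 cells/well on PEI-coated 16-electrode MEA wells with laminin, exposed from plating day 0, compound renewed at DIV 5 and 9. Network spikes were recorded on days 5, 7, 9, 12 and summarized as trapezoidal AUC versus DMSO.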

[17] = CCTE_Shafer_MEA_dev_network_spike_peak: CCTE's Neural Network Formation Assay for Mean Number of Electrodes in Network Spike, Shafer Lab (AID 2284049);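 also: fitted for loss of signal meaning fewer electrodes in network spikes than DMSO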
Summary of the method: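 Continuous 12-day exposure of rat cortical cultures, starting at plating, on MEA plates. Endpoint: electrodes participating in network-spike peaks, AUC across DIV 5–12, DMSO as negative control.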

[18] = CCTE_Shafer_MEA_dev_spike_duration_mean: CCTE's Neural Network Formation Assay for Mean Spike Duration, Shafer Lab (AID 2284051);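 also: mean network spike duration pooled as area under curve over DIV 5 to 12 recordings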
Summary of the method: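 With DMSO as baseline, loss of mean network spike duration was scored from extracellular recordings of rat cortical neurons on MEA plates. Exposure spanned plating to DIV 12; the four recording days were collapsed into one AUC value.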

[19] = CCTE_Shafer_MEA_dev_network_spike_duration_std: CCTE's Neural Network Formation Assay for Standard Deviation of Network Spike Duration, Shafer Lab (AID 2284052);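 also: area under curve of spike duration SD across recording days 5 to 12; hits are decreases in network spike duration SD versus DMSO vehicle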
Summary of the method: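 Developing networks of rat cortical neurons were exposed over twelve days in vitro on 48-well MEA plates. Trapezoidal AUC of recordings (DIV 5–12) was analysed for signal loss relative to DMSO vehicle.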

[20] = CCTE_Shafer_MEA_dev_per_network_spike_spike_number_mean: CCTE's Neural Network Formation Assay for Mean Number of Spikes in a Network Spike, Shafer Lab (AID 2284053)
Summary of the method: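 First, rat cortical cells (1.5 x 10^5/well) were seeded onto MEA wells; second, dosing began at plating and was refreshed on DIV 5 and 9; finally, network-spike spike counts across DIV 5–12 were summarized as AUC.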

[21] = CCTE_Shafer_MEA_dev_per_network_spike_spike_percent: CCTE's Neural Network Formation Assay for Percent of Spikes in a Network Spike, Shafer Lab (AID 2284054)
Summary of the method: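 Primary rat cortical neurons on 16-electrode MEA wells (PEI-coated, laminin at plating), exposed from day 0 with renewal at DIV 5 and 9; spikes within 0.05 s of network-spike peaks over total spikes, AUC across days 5, 7, 9, 12.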

[22] = CCTE_Shafer_MEA_dev_LDH: CCTE's Lactate Dehydrogenase Assay for Cytotoxicity in the Neural Network Formation Assay, Shafer Lab (AID 2284068; active = hit-call score of the fitted dose curve at least 0.9, where 1 is the maximum;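 also: exposure for twelve days from plating with re-dosing on DIV 5 and 9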)
Summary of the method: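 Developing rat cortical networks on MEA plates are exposed to compound for 12 days from plating. LDH activity is measured spectrophotometrically, with DMSO as baseline.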

[23] = CCTE_Shafer_MEA_dev_AB: CCTE's Alamar Blue Assay for Cytotoxicity in the Neural Network Formation Assay, Shafer Lab (AID 2284083; active = hit-call score of the fitted dose curve at least 0.9, where 1 is the maximum;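 also: resazurin reduction fluorescence as viability of cultured neurons; twelve days of exposure from plating with re-dosing on DIV 5 and 9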)
Summary of the method: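 Cytotoxicity companion to the developmental MEA: primary rat cortical neurons, 12-day exposure starting day 0, compound refreshed DIV 5 and 9; resazurin fluorescence, fitted against DMSO vehicle.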

[24] = CCTE_Shafer_MEA_dev_mutual_information_norm: CCTE's Neural Network Formation Assay for Mutual Information Normalization, Shafer Lab (AID 2284091)
Summary of the method: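 Rat cortical cultures, 48-well MEA, continuous exposure DIV 0–12 with full media/compound change DIV 5 and 9. Readout: inter-electrode mutual information, AxIS adaptive spike detection; AUC across DIV 5/7/9/12 recordings; DMSO baseline, negative fitting direction.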

[25] = CCTE_Shafer_MEA_dev_correlation_coefficient_mean: CCTE's Neural Network Formation Assay for Mean Correlation Coefficient, Shafer Lab (AID 2284093)
Summary of the method: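 Extracellular firing from rat cortical networks on 48-well MEAs, DMSO-referenced, negative fitting direction. Compound present from plating to DIV12; mean pairwise correlation per well integrated over DIV5–12 recordings by trapezoidal AUC.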

[26] = UKN2_HCS_IMR90_neural_migration: University of Konstanz (UKN) Leist Lab Neural Crest Cell Migration Assay in human induced IMR90 Pluripotent Stem Cells (UKN2) (AID 2284204); details: actives raise or lower the signal
Summary of the method: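 iPSC-derived IMR90 neural crest cells on PLO/laminin/fibronectin were seeded around silicone stoppers; after stopper removal, migration in N2-S medium with EGF and FGF ran 24 h before 24 h chemical exposure. Calcein-AM/Hoechst high-content imaging; bidirectional fit versus DMSO.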

[27] = IUF_NPC1b_proliferation_BrdU_72hr: Leibniz Research Institute for Environmental Medicine (IUF) 72-hour Neural Progenitor Cell Bromodeoxyuridine (BrdU) Proliferation Assay (NPC1b) (AID 2284207)
Summary of the method: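 hNPC spheres (primary, GW 16-19 fetal cortex), single sphere/well, EGF+FGF medium; 72 h compound, no renewal; BrdU pulse last 16 h; luminescent ELISA; activity vs DMSO baseline; growth-factor withdrawal as positive control.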

[28] = IUF_NPC1a_proliferation_area_72hr: Leibniz Research Institute for Environmental Medicine (IUF) 72-hour Neural Progenitor Cell Proliferation Area Assay (NPC1a) (AID 2284208)
Summary of the method: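 Read-out: increase in sphere area over 72 h by automated phase-contrast imaging, fitted in positive direction versus DMSO baseline. One hNPC sphere (0.25-0.35 mm) per well in EGF/FGF medium; growth-factor withdrawal served as positive control.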

Measured: AC50

[Cl-].[Cl-].[NH2-].[NH2-].[Pt+4]
active: [9] 10.4 µM | [11] 5.08 µM | [17] 9.92 µM | [22] 81 µM | [27] 5.68 µM | [28] 34.9 µM
inactive: all other assays above
